The values that follow come from PubChem BioAssay (NCI).

SMILES strings stand for the structures. Compounds without any hit were thinned out: in the full panel of roughly 83,000, 20% have a hit.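 96-well plates, one dose, 48 hours. Percent growth reported; active if below 10.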 Values without a mark were called inactive. Active and inactive are the calls of the source.

Among the test systems are NCI-H23 lung; NCI-H226 lung; NCI-H322M lung; HOP-62 NSCLC; NCI-H460 lung; HOP-92 NSCLC; NCI-H522 lung; A549/ATCC NSCLC; 786-0 renal; COLO 205 colon.
Holding throughout (assay): NCI-60 one-dose screen, 48 h (100 = growth as untreated, 0 = no growth, -100 = all killed)
Common to all, as to conditions: 10 µM unless noted

With `Fc1cccc(F)c1C#Cc1ccc2cccnc2c1`, the growth in the assay with NCI-H23 lung is 79.5%; in the assay on NCI-H226 lung, 101%; in the assay with NCI-H322M lung it was 89.8%; with HOP-62 NSCLC, 89.5%; in the assay on NCI-H460 lung, 86%; in the assay on HOP-92 NSCLC, 82.4%. Also, the growth in the assay on NCI-H522 lung was 75.8%; with A549/ATCC NSCLC, 82.6%; with 786-0 renal, 113%; in the assay on COLO 205 colon, 96.4%.

For `O=C(/C=C/c1ccco1)c1cccc(Nc2nc(Nc3ccccc3)nc(Nc3ccccc3)n2)c1`, the growth in the assay on NCI-H23 lung was 57.6%; in the assay with NCI-H226 lung it was 99.5%; with NCI-H322M lung it was 34.6%; in the assay with HOP-62 NSCLC, 86.5%; in the assay with NCI-H460 lung it was 8.52% (active); in the assay with HOP-92 NSCLC it was 49.1%. For the same compound, the growth with NCI-H522 lung was 78.6%; in the assay on A549/ATCC NSCLC, 20.1%; in the assay with 786-0 renal it was 44%; with COLO 205 colon it was 62.3%.

On to `CC(C)CCC[C@@H](C)[C@H]1CC[C@H]2[C@@H]3CC=C4N(c5ccccc5)C(=O)CC[C@]4(C)[C@H]3CC[C@]12C`, for which the growth in the assay with NCI-H23 lung was 97.2%; with NCI-H226 lung it was 99.2%; in the assay with NCI-H322M lung it was 98.3%; with HOP-62 NSCLC it was 98.8%; with NCI-H460 lung, 111%; with HOP-92 NSCLC it was 60.2%. The growth in the assay with NCI-H522 lung was 94.1%; in the assay with A549/ATCC NSCLC, 97.4%; in the assay on 786-0 renal, 93.9%; with COLO 205 colon it was 97.9%.

Take `Nc1ncnc2c1c(-c1ccc(Oc3ccccc3)cc1)nn2C[C@H]1SSC[C@H]1O`: the growth with NCI-H23 lung was 19.3%; in the assay with NCI-H226 lung it was -2.25% (active); with NCI-H322M lung it was 13.4%; in the assay on HOP-62 NSCLC it was 20.1%; in the assay on NCI-H460 lung, -43.6% (active); in the assay with HOP-92 NSCLC, -4.52% (active). Moreover, the growth with NCI-H522 lung is -31.1% (active); with A549/ATCC NSCLC, -35.8% (active); in the assay with 786-0 renal it was 12.9%; in the assay with COLO 205 colon, -83.3% (active).

In the case of `Cc1cc2c(cc1C)N(C(=O)CCl)CCN2C(=O)CCl`, the growth was -57.1% (active) in the assay on NCI-H23 lung; -19.3% (active) with NCI-H226 lung; 10.2% in the assay with NCI-H322M lung; -46.7% (active) with HOP-62 NSCLC; -54.7% (active) in the assay with NCI-H460 lung; -72.5% (active) with HOP-92 NSCLC. Besides, the growth with NCI-H522 lung is -82.5% (active); in the assay with A549/ATCC NSCLC it was -29.4% (active); in the assay on 786-0 renal, -24.8% (active); in the assay on COLO 205 colon it was -41.7% (active).

With `COc1ccc(-c2[nH]c3ccccc3c2/C=C(\C#N)S(=O)(=O)c2ccccc2)cc1`, the growth in the assay with NCI-H23 lung was 17.5%; in the assay with NCI-H226 lung, 65.2%; in the assay on NCI-H322M lung, 61.9%; in the assay on HOP-62 NSCLC, 35.5%; in the assay on NCI-H460 lung, 3.97% (active); with HOP-92 NSCLC it was 65.5%. Further, the growth was 26.8% in the assay on NCI-H522 lung, 33.9% in the assay on A549/ATCC NSCLC, 22.1% in the assay with 786-0 renal and -39.4% (active) with COLO 205 colon.

Regarding `CCOC(=O)NNc1nncc2ccccc12`, the growth in the assay on NCI-H23 lung was 95.4%; with NCI-H226 lung, 104%; in the assay on NCI-H322M lung, 102%; with HOP-62 NSCLC it was 102%; in the assay on NCI-H460 lung, 110%; in the assay with HOP-92 NSCLC, 95.1%. Besides, the growth was 103% in the assay with NCI-H522 lung, 104% with A549/ATCC NSCLC, 99.1% in the assay on 786-0 renal and 105% in the assay on COLO 205 colon.

Turning to `COc1ccccc1S(=O)(=O)Nc1ccc2c3c(cc(-c4ccoc4)nc13)C(=O)N2C`, the growth in the assay with NCI-H23 lung was 81.2%; in the assay with NCI-H226 lung it was 82.7%; with NCI-H322M lung, 76.2%; in the assay with HOP-62 NSCLC, 52.6%; in the assay on NCI-H460 lung, 70.9%; in the assay on HOP-92 NSCLC, 45.3%. In addition, the growth in the assay with NCI-H522 lung is 46.3%; in the assay with A549/ATCC NSCLC it was 66.2%; in the assay with 786-0 renal, 53.6%; in the assay with COLO 205 colon it was 44.7%.

As for `Cc1nssc1=S`, the growth was 91.5% in the assay on NCI-H23 lung; 99.6% with NCI-H226 lung; 85.2% with NCI-H322M lung; 107% in the assay with HOP-62 NSCLC; 109% in the assay on NCI-H460 lung; 59.9% with HOP-92 NSCLC. The growth is 82.6% in the assay with NCI-H522 lung, 111% in the assay on A549/ATCC NSCLC, 95.3% with 786-0 renal and 91.2% in the assay on COLO 205 colon.

As to `CN(C)CCS(=O)(=O)Nc1cc(-c2ccc3ncnc(Nc4ccc(F)c(Cl)c4)c3c2)cnc1Cl`, the growth was -10.1% (active) in the assay on NCI-H23 lung; 1.48% (active) in the assay with NCI-H226 lung; -21.5% (active) with NCI-H322M lung; -5.38% (active) in the assay with HOP-62 NSCLC; 7.68% (active) with NCI-H460 lung; -21.4% (active) in the assay on HOP-92 NSCLC. Also, the growth in the assay on NCI-H522 lung is -17.7% (active); in the assay with A549/ATCC NSCLC, -31.7% (active); in the assay on 786-0 renal it was 12.8%; in the assay on COLO 205 colon, -80% (active).

`COc1cc(C(=O)NNC(=O)c2ccccc2O)cc(OC)c1OC`: the growth in the assay with NCI-H23 lung is 101%; in the assay on NCI-H226 lung, 96.8%; in the assay on NCI-H322M lung, 93.5%; in the assay with HOP-62 NSCLC, 99.7%; with NCI-H460 lung it was 102%; in the assay on HOP-92 NSCLC, 83%. The growth with NCI-H522 lung was 61.9%; with A549/ATCC NSCLC, 82.9%; in the assay with 786-0 renal it was 97.6%; with COLO 205 colon, 94.3%.

Consider `Cc1ccc2nc(-c3ccc(-n4on4-c4ccc(/C=C/c5ccc(-n6on6-c6ccc(-c7nc8ccc(C)cc8s7)cc6)cc5S(=O)(=O)O)c(S(=O)(=O)O)c4)cc3)sc2c1`, for which the growth was 105% in the assay on NCI-H23 lung; 108% in the assay on NCI-H226 lung; 112% with NCI-H322M lung; 121% with HOP-62 NSCLC; 114% in the assay on NCI-H460 lung; 138% in the assay with HOP-92 NSCLC. The growth is 117% in the assay on NCI-H522 lung, 113% with A549/ATCC NSCLC, 98.2% in the assay on 786-0 renal and 119% in the assay on COLO 205 colon.

For the compound `Nc1nccc2c1ccn2-c1cccc(NC(=O)c2ccc(N3CCOCC3)c(C(F)(F)F)c2)c1`, the growth with NCI-H23 lung was 16.4%; in the assay with NCI-H226 lung, 35.8%; in the assay on NCI-H322M lung it was 35.3%; in the assay with HOP-62 NSCLC it was 24.1%; in the assay with NCI-H460 lung, 1.28% (active); with HOP-92 NSCLC, -6.29% (active). In addition, the growth is -43% (active) with NCI-H522 lung, 10.8% in the assay with A549/ATCC NSCLC, -38.9% (active) in the assay with 786-0 renal and -38.6% (active) in the assay with COLO 205 colon.

As to `CC(=O)n1cc(/C=C2\N=C(c3ccc(Cl)cc3)N(c3ccc(S(=O)(=O)Nc4nccs4)cc3)C2=O)c2ccccc21`, the growth was 89% in the assay on NCI-H23 lung; 94.7% with NCI-H226 lung; 85.8% in the assay with NCI-H322M lung; 97.6% in the assay with HOP-62 NSCLC; 82.1% in the assay with NCI-H460 lung; 95.9% with HOP-92 NSCLC. Besides, the growth with NCI-H522 lung is 60%; in the assay with A549/ATCC NSCLC, 91%; with 786-0 renal it was 88.6%; in the assay with COLO 205 colon it was 115%.
